# Assay results reported in PubChem BioAssay AID1159580 (chemical genetic matrix, 2015).
# About 2,000 (36%) of roughly 5,500 compounds were called active. About 18% were inconclusive and are not listed. The list shows a part of the results. A number with no mark means an inactive call. Cut-off read from the data, not from the text of the source: active = normalized growth mostly below about 0.91 (no sharp cut-off); inconclusive = no clear call, values can overlap the other calls; inactive = mostly above about 0.92.
# Experiment: chemical genetic growth profiling, strain panel (AID 1159580);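 note: tested at 20 µM; growth read once vehicle control cultures reached saturation at 30 °C; 1 = growth at the plate median or of vehicle wells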
# Conditions: S. cerevisiae deletion strains, growth OD
structure (smiles),measurement,setting,value
CC(C)(O)C#Cc1ccc(/C=N\Nc2c(Cl)cc(Cl)cc2Cl)cc1,normalized growth,"locus YAR019C, strain CDC15, stronger effect = lower value",0.982
same,normalized growth,"locus YBL105C, strain PKC1, stronger effect = lower value",0.982
same,normalized growth,"locus YBR135W, strain CKS1, stronger effect = lower value",0.962
same,normalized growth,"locus YBR136W, strain MEC1, stronger effect = lower value",0.979
same,normalized growth,"locus YBR160W, strain CDC28, stronger effect = lower value",0.969
same,normalized growth,"locus YDL017W, strain CDC7, stronger effect = lower value",0.982
same,normalized growth,"locus YDL028C, strain MPS1, stronger effect = lower value",0.973
same,normalized growth,"locus YDL101C, strain DUN1, stronger effect = lower value",0.986
same,normalized growth,"locus YDL108W, strain KIN28, stronger effect = lower value",0.968
same,normalized growth,"locus YDL132W, strain cdc53, stronger effect = lower value",0.969
same,normalized growth,"locus YDL214C, strain PRR2, stronger effect = lower value",0.881
same,normalized growth,"locus YDR052C, strain DBF4, stronger effect = lower value",0.978
same,normalized growth,"locus YDR054C, strain cdc34, stronger effect = lower value",0.963
same,normalized growth,"locus YDR226W, strain ADK1, stronger effect = lower value",0.978
same,normalized growth,"locus YDR477W, strain SNF1, stronger effect = lower value",0.773
same,normalized growth,"locus YER123W, strain YCK3, stronger effect = lower value",0.86
same,normalized growth,"locus YER133W, strain GLC7, stronger effect = lower value",0.862
same,normalized growth,"locus YFL009W, strain cdc4, stronger effect = lower value",0.975
same,normalized growth,"locus YFL029C, strain CAK1, stronger effect = lower value",0.973
same,normalized growth,"locus YFR003C, strain YPI1, stronger effect = lower value",0.978
same,normalized growth,"locus YFR019W, strain FAB1, stronger effect = lower value",0.848
same,normalized growth,"locus YFR028C, strain CDC14, stronger effect = lower value",0.976
same,normalized growth,"locus YGR040W, strain KSS1, stronger effect = lower value",0.833
same,normalized growth,"locus YGR052W, strain FMP48, stronger effect = lower value",0.769
same,normalized growth,"locus YGR092W, strain DBF2, stronger effect = lower value",0.746
same,normalized growth,"locus YHR030C, strain SLT2, stronger effect = lower value",0.354 (active)
same,normalized growth,"locus YHR079C, strain IRE1, stronger effect = lower value",0.668
same,normalized growth,"locus YHR082C, strain KSP1, stronger effect = lower value",0.591 (active)
same,normalized growth,"locus YHR205W, strain SCH9, stronger effect = lower value",0.832
same,normalized growth,"locus YIL147C, strain SLN1, stronger effect = lower value",0.973
same,normalized growth,"locus YJL095W, strain BCK1, stronger effect = lower value",0.341 (active)
same,normalized growth,"locus YJL157C, strain FAR1, stronger effect = lower value",0.886
same,normalized growth,"locus YJR016C, strain ILV3, stronger effect = lower value",0.973
same,normalized growth,"locus YJR066W, strain TOR1 (second series), stronger effect = lower value",0.86
same,normalized growth,"locus YJR066W, strain TOR1, stronger effect = lower value",0.728
same,normalized growth,"locus YKL048C, strain ELM1, stronger effect = lower value",0.93
same,normalized growth,"locus YKL067W, strain YNK1, stronger effect = lower value",0.893
same,normalized growth,"locus YKL101W, strain HSL1, stronger effect = lower value",0.765
same,normalized growth,"locus YKL193C, strain SDS22, stronger effect = lower value",0.974
same,normalized growth,"locus YKL203C, strain TOR2, stronger effect = lower value",0.838
same,normalized growth,"locus YLR113W, strain HOG1, stronger effect = lower value",0.574 (active)
same,normalized growth,"locus YML070W, strain DAK1, stronger effect = lower value",0.707
same,normalized growth,"locus YMR001C, strain CDC5, stronger effect = lower value",0.974
same,normalized growth,"locus YMR205C, strain PFK2 (second series), stronger effect = lower value",0.925
same,normalized growth,"locus YMR277W, strain FCP1, stronger effect = lower value",0.971
same,normalized growth,"locus YNL006W, strain LST8, stronger effect = lower value",0.984
same,normalized growth,"locus YNL020C, strain ARK1, stronger effect = lower value",0.758
same,normalized growth,"locus YNL161W, strain CBK1, stronger effect = lower value",0.98
same,normalized growth,"locus YNL183C, strain NPR1, stronger effect = lower value",0.728
same,normalized growth,"locus YNL207W, strain RIO2, stronger effect = lower value",0.981
same,normalized growth,"locus YNL222W, strain SSU72, stronger effect = lower value",0.979
same,normalized growth,"locus YNL307C, strain MCK1 (second series), stronger effect = lower value",0.768
same,normalized growth,"locus YOL078W, strain AVO1, stronger effect = lower value",0.978
same,normalized growth,"locus YOL136C, strain PFK27, stronger effect = lower value",0.904
same,normalized growth,"locus YOR061W, strain CKA2, stronger effect = lower value",0.73
same,normalized growth,"locus YOR119C, strain RIO1, stronger effect = lower value",1.03
same,normalized growth,"locus YOR231W, strain MKK1, stronger effect = lower value",0.708
same,normalized growth,"locus YOR329C, strain SCD5, stronger effect = lower value",0.983
same,normalized growth,"locus YPL031C, strain PHO85, stronger effect = lower value",0.709
same,normalized growth,"locus YPL153C, strain RAD53, stronger effect = lower value",0.85
same,normalized growth,"locus YPL204W, strain HRR25, stronger effect = lower value",0.839
same,normalized growth,"locus YPL209C, strain IPL1, stronger effect = lower value",0.979
same,normalized growth,"locus YPL256C, strain CLN2, stronger effect = lower value",0.766 (active)
same,normalized growth,"locus YPR025C, strain CCL1, stronger effect = lower value",0.972
same,normalized growth,"locus YPR106W, strain ISR1, stronger effect = lower value",0.977
same,normalized growth,"locus YPR111W, strain DBF20, stronger effect = lower value",0.962
same,normalized growth,"strain NNK1, stronger effect = lower value",0.972
same,normalized growth,"strain TSCII, stronger effect = lower value",0.977
